Screening results: PubChem BioAssay, NMMLSC
This is a sample that favours compounds with a hit; in the whole collection about 0.91% have one here.
S aureus QS inh = S. aureus quorum sensing inhibition; AID 527; actives 0.3% (n = 24,000); S. aureus RN6390 RNAIII-GFP reporter, AIP-induced, flow cytometry 3 h; inhibition, % at 2 µM;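 active means share of bacteria positive for the green fluorescent reporter and its mean brightness both inhibited by 50% or more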;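 further: 0% = AIP-stimulated control and 100% = unstimulated bacteria without AIP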
Prostate diff = promotes differentiation of LNCaP prostate cells; flow cytometry side scatter, 4 d; side scatter shift, % at 10 µM; actives 0.56% (n = 24,000); AID 795;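 active means side scatter shift above 30%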;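 further: androgen-responsive LNCaP prostate cancer cells in charcoal-stripped serum medium; percent of cells past a gate set so DMSO wells show 10% shift; higher shift means more granular cells and more differentiation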
26S disassembly = blocks ATP-dependent breakdown of the yeast 26S proteasome; anti-FLAG beads, GFP-proteasome disassembly, flow cytometry; inhibition of disassembly, % (test concentration not listed); actives 0.2% (n = 24,000); AID 751;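 active means inhibition of disassembly above about 33%, limit read from the data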;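 further: plate controls were ATP control with full disassembly for no effect and ATP-gamma-S intact proteasomes for full effect; higher percent means more bead fluorescence retained so stronger block of disassembly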
* marks the source's active call; other numbers are inactive results.

SMILES	S aureus QS inh	Prostate diff	26S disassembly
Cc1ccc2c(c1)C1CN(C)CCC1N2C(=O)c1ccc(Br)o1 (stereo unspecified)	0	5	5
CCOc1ccc(C2SCC(=O)Nc3c2c(=O)[nH]n3C2CCCCCC2)cc1 (stereo unspecified)	-3	34*	-3
Cc1c(C(=O)N2CCC3(CC2)OCCO3)sc2ncnc(N3CCN(c4ccccn4)CC3)c12	-2	2	-1
COc1ccc(C2SCC(=O)Nc3c2c(=O)[nH]n3C2CCCCCC2)cc1OC (stereo unspecified)	0	2	-1
Cc1ccc2c(c1)[C@@H]1CN(C)CC[C@@H]1N2C(=O)Nc1cccc(C(F)(F)F)c1	0	55*	-2
N=c1c[n+](CC23CC4CC(CC(C4)C2)C3)[n-]o1	-4	4	-1
